Screening results (PubChem BioAssay)
CF NFkB inh – blocks PAF-induced NF-kB reporter in cystic fibrosis cells; inhibition, % at 5 µM; 0.86% of 360,000 active; KKLEB NF-kB-GFP reporter, GFP fluorescence overnight;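 active = at least 50% inhibition at 5 µM, scaled per plate between neutral and stimulator controls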;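 note: PAF is a Pseudomonas aeruginosa culture filtrate used as stimulus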
Peg3 prom inh-1 – reduces Peg3 promoter-driven luciferase expression in HeLa. HeLa PEG-Prom luciferase reporter, luminescence, overnight. inhibition, % at 20 µM. 1.7% of 360,000 active;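 active = inhibition of at least 50% at 20 µM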
Shn3 inh set2 – Schnurri-3 reporter inhibition in Clone20 osteoblasts; Clone20 osteoblast Shn3 3'UTR firefly luciferase, 24 h; inhibition, % at 12.5 µM; 0.52% of 360,000 active;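 active = mean inhibition of at least 75% with every replicate also reaching 75%; inconclusive = mean inhibition at least 75% but some replicate below; inactive = mean inhibition below 75%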
HIF-2a block – HIF-2a inhibition; 786-0 RCC cells HIF-2a reporter, luciferase luminescence, overnight; inhibition, % at 18.8 µM; 0.72% of 360,000 active; AID 624352;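 active = inhibition of the luminescence signal of 40% or more relative to plate controls, in a single-dose primary screen at 18.75 µM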
KKLEB tox – counter-screen for CF NF-kB inhibitors: cytotoxicity; activity change (cytotoxicity), % at 5 µM; KKLEB CF airway cells viability, ATPlite luminescence, overnight; stronger effect = lower value; cells stimulated with P. aeruginosa culture filtrate; 0.36% of 360,000 active;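 active = corrected activity change at or below -50% at 5 µM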
MITF TRPM1 inh – reduces MITF-dependent TRPM1 promoter luciferase signal; SK-MEL-5 TRPM1 promoter luciferase, 24 h; inhibition, % at 12.5 µM; 0.83% of 330,000 active; AID 488899;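 active = mean inhibition across replicates of 60% or more, whatever share of single replicates reaches that level; inconclusive = some that reach 60%, reason not given; inactive = mean inhibition across replicates below 60%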
Peg3 prom inh-2 – Peg3 promoter inhibition confirmation; shares compounds with Peg3 prom inh-1; HeLa PEG-Prom luciferase reporter, luminescence, overnight; inhibition, % at 20 µM; 84% of 1,300 active; AID 602417;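 active = at 20 µM dose, 40% or more inhibition averaged across four replicates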
Numbers stand for hits; – = inactive; ? = inconclusive; · = no result shown. Rows were chosen to be rich in hits. Some 2.8% of all compounds tested hit in one or more screens of this group.

SMILES | CF NFkB inh | Peg3 prom inh-1 | Shn3 inh set2 | HIF-2a block | KKLEB tox | MITF TRPM1 inh | Peg3 prom inh-2
CC(C)CNC(=O)CCc1nc(-c2ccccc2)no1 | – | – | – | – | – | – | ·
O=c1[nH]c2ccccc2n2cnnc12 | – | – | – | – | – | – | ·
[O-]C(=C(C(=S)Nc1cccc2ccccc12)[n+]1ccccc1)c1ccc2c(c1)OCCO2 | – | 54 | – | 72 | – | – | –
CC(=O)NC(c1ccc2ccccc2c1)c1ccc2cccnc2c1O (stereo not drawn) | – | 64.0 | 85.3 | – | – | – | 70.7
COC(=O)C1=C(C)N(Cc2ccccc2)C(=NCCc2c[nH]c3ccccc23)N[C@H]1c1cccc(C(F)(F)F)c1 | – | 99.4 | – | – | – | – | 98.5
CN(C)c1ccc(/C=C2\CCCCC2=O)cc1 | – | – | – | – | – | – | ·
O=C(C=Cc1ccccn1)c1ccccc1 | – | 101 | – | – | – | 70 | 87
O=C(Nc1ccc(-c2cn3ccsc3n2)cc1)c1ccc(F)c(S(=O)(=O)N2CCOCC2)c1 | – | 80.4 | – | – | – | – | 95.7
C=CCc1cccc(/C=N/NC(=O)CCCNc2ccc(C)cc2)c1O | – | – | – | – | – | – | ·
CCN1CCN(Cc2c(O)ccc3c2O/C(=C\C=C\c2ccccc2)C3=O)CC1 | – | 107.9 | – | 91.8 | – | – | 76.6
CCOC(=O)c1ccc(CNC(=O)Cn2nnc(-c3ccccc3)n2)o1 | – | – | – | – | – | – | ·
COCCN1C[C@@H](CO)O[C@@H](n2cnc3c(NCCO)ncnc32)C1 | – | – | – | – | – | · | ·
CCc1ccc(Oc2coc3cc(OCC(=O)Nc4cc(C)ccc4C)ccc3c2=O)cc1 | – | 54 | – | – | – | – | 43
Cc1nn(C)c(C)c1NC(=O)CSc1nc(Cc2ccccc2)nc2c1cnn2-c1ccccc1 | – | 96 | – | – | – | – | –
O=Cc1cc2ccccc2nc1SCCCF | – | – | – | – | – | – | ·
O=C1NC(=S)SC1=Cc1ccc2c(c1)OCO2 | – | – | – | – | – | – | ·
C/C(=N/NC(=O)CNC(=O)c1cccnc1)c1ccc(Cl)c(Cl)c1 | – | – | – | – | – | – | ·
CCOc1cc(/C=C2/C(=O)ON=C2C)cc(Br)c1O | – | – | – | – | – | – | ·
CCn1nc([N+](=O)[O-])c2c(-c3nc4ccccc4o3)c(N)n(CCCOC)c2c1=O | – | – | – | – | – | – | ·
COc1ccc(N(CCCN2C(=O)c3cccc4cccc(c34)C2=O)C(=O)c2cccnc2)cc1 | – | – | – | – | – | – | ·
CC(C)CC(NS(=O)(=O)OCC(Cl)(Cl)Cl)c1ccccc1 (stereo not drawn) | – | 57 | – | – | – | – | 45
CC(=O)c1ccc(Nc2nc(C(N)C3CCCCC3)cs2)cc1 (stereo not drawn) | – | – | – | – | – | · | ·
CCCCCCC1CC(CSc2ncn[nH]2)OC1=O (stereo not drawn) | – | – | – | – | – | – | ·
Cc1cc(C)nc(/N=C(\N)Nc2ccccc2-c2ccccc2)n1 | – | – | – | – | – | – | ·
CCCCC1C(=O)N(c2ccccc2)N(c2ccc(O)cc2)C1=O (stereo not drawn) | 82 | 101 | – | 95 | – | 96 | 74
SMILES | CF NFkB inh | Peg3 prom inh-1 | Shn3 inh set2 | HIF-2a block | KKLEB tox | MITF TRPM1 inh | Peg3 prom inh-2
COc1ccc(N2C(=O)C3C(c4ccc(C(=O)O)cc4)NC(Cc4ccccc4)(C(=O)O)C3C2=O)c([N+](=O)[O-])c1 (stereo not drawn) | – | – | – | – | – | – | ·
C[n+]1c(-c2ccccc2)cc2c(=Cc3ccc([N+](=O)[O-])cc3)c3ccccc3n21 | – | – | – | – | – | – | ·
CC(=O)Nc1ccc(S(=O)(=O)NC2=C(N3CCN(Cc4ccccc4)CC3)C(=O)c3ccccc3C2=O)cc1 | – | – | – | – | – | – | ·
O=C(CSc1nnc(-c2ccncc2)n1Cc1ccco1)Nc1ccccc1Cl | – | – | – | – | – | – | ·
C=CCc1cccc(/C=N/NC(=O)C(C)Nc2cccc(C)c2)c1O (stereo not drawn) | – | 50 | – | – | – | – | 44
CC(C)C1N(C(=O)N2CCOCC2)CCN1S(=O)(=O)c1ccccc1 (stereo not drawn) | – | – | – | – | – | – | ·
CCc1nc(Nc2ccc(N3CCN(C(C)=O)CC3)cc2)c2oc3ccccc3c2n1 | – | 78.7 | – | – | – | – | 67.7
CCCCC(=O)NC(c1ccccc1Cl)c1c(O)ccc2ccccc12 (stereo not drawn) | – | – | – | – | – | – | ·
CCCC(=O)NC(c1cccc([N+](=O)[O-])c1)c1ccc2cccnc2c1O (stereo not drawn) | – | 57.8 | 87.5 | – | – | · | 66.3
Cc1cc(/C=c2/sc3nc4ccccc4n3c2=O)c(C)n1-c1ccccn1 | – | 75 | 91 | 75 | -54 | 86 | 88
CN(C(=O)CSc1nnc(-c2ccncc2)n1Cc1ccccc1)C1CCS(=O)(=O)C1 (stereo not drawn) | – | – | – | – | – | – | ·
CCCOc1ccc2cc(-c3ccccn3)c(=O)oc2c1 | – | 74 | – | 55 | – | – | 68
O=c1cc(-c2ccc(O)cc2)oc2ccc3ccccc3c12 | – | 66.9 | ? | 72.1 | -61.4 | 83.1 | 74.7
CC1(C)C(=O)Nc2ccccc2N1C(=O)COC(=O)CNS(=O)(=O)c1ccc(Br)cc1Cl | – | – | – | – | – | – | ·
Fc1ccc(-c2nn(-c3ccccc3)cc2CNCc2ccccc2)cc1 | – | 61.7 | – | – | – | – | –
Cc1ccc(C(=O)N2CCCCC2)cc1S(=O)(=O)N1CCOCC1 | – | – | – | – | – | – | ·
O=[N+]([O-])c1cc(-c2csc(NCCc3nc4cc(C(F)(F)F)ccc4n3CCCO)n2)ccc1Cl | – | 54 | – | – | – | – | –
CCCCCCCNC(=O)C1(CC2CC(c3ccccc3)=NO2)CCNCC1 (stereo not drawn) | – | 94 | – | – | – | – | 79
CCC(C)NC(=O)Nc1ccc(Br)cc1 (stereo not drawn) | – | – | – | – | – | – | ·
COc1ccc(NC(=O)c2cc3c(CO)cnc(C)c3oc2=Nc2cccc(C)c2)c(OC)c1 | – | 89.5 | – | – | – | – | –
COc1ccc2nc(C)cc(Nc3ccccc3O)c2c1 | – | – | – | – | – | – | ·
CN(C)c1ccc(/C=C(/NC(=O)c2ccccc2)C(=O)N2CCCC2)cc1 | – | – | – | – | – | – | ·
COc1cc(NC(=O)c2cccs2)c(C(=O)OCC(=O)c2cc(C)n(-c3ccccc3)c2C)cc1OC | – | 58.6 | – | – | – | 64.0 | 83.2
CCOC(=O)CCc1nc2ccccc2[nH]1 | – | – | – | – | – | – | ·
